# Experimental data from the supplement of paper PMC10670038.
# Structures can show the parent of a compound that is named as a salt. ± gives the standard deviation of the averaged measurements. In all, about 2,000 compounds were measured (“relative cell viability vs DMSO, compound alone”: median about 1.1, lowest 2% from about 0.29 on). The list comes from a sample in which the lowest values are over-represented; it also holds similar structures and randomly drawn compounds.
# System: TE10
# Assay: relative cell viability vs DMSO, compound alone (fraction); TE10 is an esophageal squamous carcinoma line; higher = less cytotoxic
# Conditions: 2 µM; 48 h
# Protocol: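 TE10 ESCC cells (1,000/well, 384-well plates) were treated with Selleck bioactive library compounds at 2 uM alone for 48 h. Viability was read by CellTiter-Glo and expressed relative to DMSO wells. Two technical replicates (A, B).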
row,Compound,relative cell viability
1,CN(NC(=O)CC(=O)NN(C)C(=S)c1ccccc1)C(=S)c1ccccc1 [Elesclomol (STA-4783)],0.181 ± 0.013
2,O=C(O)CCNC(=O)c1ccccc1 [Betamipron],1.08 ± 0.022
3,O=C(O)c1ccccc1 [Benzoic Acid],1.09 ± 0.0064
4,CC1(C)O[C@@H]2[C@@H](CO[C@@]3(COS(N)(=O)=O)OC(C)(C)O[C@@H]23)O1 [Topiramate],1.29 ± 0.052
5,C[C@@H]1CN(CC(=O)Nc2ccc3c(c2)Cc2cccc(-c4cc(=O)cc(N5CCOCC5)o4)c2S3)C[C@H](C)O1,1.17 ± 0.021
6,Cc1cc(C)cc(NC(=O)Cc2ccc(OC(C)(C)C(=O)O)cc2)c1 [Efaproxiral Sodium],1.11 ± 0.012
7,CC(ONC(=O)c1cc(C(F)(F)F)cc(C(F)(F)F)c1)C(=O)Nc1ccc(Cl)cc1 (stereo not given),1.07 ± 0.024
8,O=C(Nc1cc(C(F)(F)F)cc(C(F)(F)F)c1)c1cc(Cl)ccc1O,0.18 ± 0.0024
9,O=C(Nc1ccccc1)c1ccccc1O [Salicylanilide],1.07 ± 0.059
10,C=CC(=O)Nc1cccc(Oc2nc(Nc3ccc(N4CCN(C)CC4)cc3)ncc2Cl)c1,0.758 ± 0.011
11,C[C@H]1O[C@@H](O[C@H]2[C@@H](O)C[C@H](O[C@H]3[C@@H](O)C[C@H](O[C@H]4CC[C@@]5(C)[C@H](CC[C@@H]6[C@@H]5C[C@@H](O)[C@]5(C)[C@@H](C7=CC(=O)OC7)CC[C@]65O)C4)O[C@@H]3C)O[C@@H]2C)C[C@H](O)[C@@H]1O [Digoxin],0.603 ± 0.013
12,Nc1nc(=O)n([C@@H]2CS[C@H](CO)O2)cc1F [Emtricitabine],1.06 ± 0.076
13,CCn1c2ccccc2c2cc(Nc3ccnc(NCCCN4CCOCC4)n3)ccc21,1.2 ± 0.076
14,COc1ccc(-c2nc(N3CCOCC3)c3sc(CN(C)c4ncc(C(=O)NO)cn4)cc3n2)cn1,0.0746 ± 0.0025
15,CS(=O)(=O)N1CCN(Cc2cc3nc(-c4cccc5[nH]ncc45)nc(N4CCOCC4)c3s2)CC1,0.483 ± 0.0077
16,Cc1c(CN2CCN(C(=O)[C@H](C)O)CC2)sc2c(N3CCOCC3)nc(-c3cnc(N)nc3)nc12,0.317 ± 0.021
17,C[C@@H](Oc1ccc2[nH]nc(/C=C/c3cnn(CCO)c3)c2c1)c1c(Cl)cncc1Cl,0.712 ± 0.01
18,Cc1nc(Nc2n[nH]c3c2CN(C(=O)N[C@H](CN(C)C)c2ccccc2)C3(C)C)c2sccc2n1,0.789 ± 0.037
19,COc1cccc2cc(-c3nc([C@H]4CC[C@H](C(=O)O)CC4)n4ncnc(N)c34)[nH]c12,0.667 ± 0.0089
20,Cc1cc(N2CCOCC2)ccc1Nc1nc(NC2CCCCC2)c2[nH]cnc2n1,1.098 ± 0.0034
21,Cc1cccc(CC(=O)N2CCc3c2ccc(-c2cn(C)c4ncnc(N)c24)c3F)n1,1.01 ± 0.047
22,CCCCCCCCCCCCCCCC(=O)OCC(O)C1OC(=O)C(O)=C1O [L-Ascorbyl 6-palmitate],1.14 ± 0.031
23,O=C(O)CCCc1c[nH]c2ccccc12 [3-Indolebutyric acid (IBA)],1.1 ± 0.024
24,OCc1c[nH]c2ccccc12 [Indole-3-carbinol],1.14 ± 0.048
25,O=C(/C=C/c1ccc(CN(CCO)CCc2c[nH]c3ccccc23)cc1)NO [LAQ824 (Dacinostat)],0.0682 ± 0.006
26,CCc1c(O)cc(O)c(C(=O)c2ccc(OCCN3CCOCC3)c(OC)c2)c1CC(=O)N(CCOC)CCOC,0.546 ± 0.009
27,CC(C)/N=c1\cc2n(-c3ccc(Cl)cc3)c3ccccc3nc-2cc1Nc1ccc(Cl)cc1 [Clofazimine],0.929 ± 0.062

row,Compound,relative cell viability
1,CC(C)CC(N)=O [Isovaleramide],1.1 ± 0.057
2,COc1cc(C(=O)NS(=O)(=O)c2ccccc2C)ccc1Cc1cn(C)c2ccc(NC(=O)OC3CCCC3)cc12 [Zafirlukast],1.03 ± 0.033
3,CN1CCc2c(c3ccccc3n2Cc2ccc(C(=O)NO)cc2)C1 [Tubastatin A HCl],0.9558 ± 0.0063
4,CN1CCc2c(c3ccccc3n2Cc2ccc(C(=O)NO)cc2)C1 [Tubastatin A],1.14 ± 0.023
5,Cn1cc(CNCC2CCN(c3ncc(C(=O)NO)cn3)CC2)c2ccccc21,0.078 ± 0.0008
6,CCOc1ccc2nc3cc(N)ccc3c(N)c2c1 [Ethacridine lactate monohydrate],1.033 ± 0.0023
7,CCN(CC)CCCCNc1ncc2cc(-c3cc(OC)cc(OC)c3)c(NC(=O)NC(C)(C)C)nc2n1,1.23 ± 0.029
8,NC1CC1c1ccc(-c2cccc(O)c2)cc1 (stereo not given),1.09 ± 0.03
9,N[C@@H]1CCCN(c2c(/C=C3\SC(=O)NC3=O)cccc2-c2ccccc2)C1,1.03 ± 0.047
10,CN(C)c1cccc(-c2c3c(=O)n(-c4ccccc4Cl)[nH]c3cc(=O)n2C)c1,0.959 ± 0.036
11,CC(C)C[C@H](NC(=O)[C@H](Cc1ccccc1)NC(=O)c1cnccn1)B(O)O [Bortezomib (PS-341)],0.09 ± 0.011
12,CC(C)C[C@H](NC(=O)CNC(=O)c1cc(Cl)ccc1Cl)B(O)O,0.341 ± 0.023
13,CNC(=O)[C@H](Cc1ccccc1)NC(=O)[C@H](CC(C)C)[C@H](CSc1cccs1)C(=O)NO [Batimastat (BB-94)],0.884 ± 0.076
14,Nc1ccccc1NC(=O)c1cnccn1,1.11 ± 0.037
15,CC(C)C[C@H](NC(=O)[C@@H](NC(=O)c1cccc(-c2ccccc2)n1)[C@@H](C)O)B(O)O,0.0932 ± 0.003
16,Cc1cc2c(cc1CC(=O)c1sccc1S(=O)(=O)Nc1onc(C)c1Cl)OCO2 [Sitaxentan sodium],1.06 ± 0.022
17,CC(C)(O)CC(=O)NCCn1ccc2ncnc(Nc3ccc(Oc4cccc(C(F)(F)F)c4)c(Cl)c3)c21,1.17 ± 0.07
18,Oc1ccc(Nc2nc(-c3ccc(Cl)cc3)cs2)cc1,1.11 ± 0.019
19,COc1cc(C=O)ccc1O [Vanillin],1.11 ± 0.027
20,Cc1cc(Nc2cc(N3CCN(C)CC3)nc(/C=C/c3ccccc3)n2)n[nH]1 [ENMD-2076 L-(+)-Tartaric acid],0.808 ± 0.069
21,Cc1cc(Nc2cc(N3CCN(C)CC3)nc(/C=C/c3ccccc3)n2)n[nH]1,0.856 ± 0.03
22,Cc1cc(C)nc(NS(=O)(=O)c2ccc(N)cc2)n1 [Sulfamethazine],1.1 ± 0.044
23,COCCCC/C(=N\OCCN)c1ccc(C(F)(F)F)cc1 [Fluvoxamine maleate],1.21 ± 0.041
24,COC(=O)[C@]12CCC(C)(C)C[C@H]1[C@H]1C(=O)C=C3[C@@]4(C)C=C(C#N)C(=O)C(C)(C)[C@@H]4CC[C@@]3(C)[C@]1(C)CC2 [Bardoxolone Methyl],0.272 ± 0.0085
25,CC1(C)CC[C@]2(NC(=O)C(C)(F)F)CC[C@]3(C)[C@H](C(=O)C=C4[C@@]5(C)C=C(C#N)C(=O)C(C)(C)[C@@H]5CC[C@]43C)[C@@H]2C1 [Omaveloxolone (RTA-408)],0.59 ± 0.032
26,N#Cc1ccc(-c2csc(NN=C3CCCC3)n2)cc1 [Remodelin],1.121 ± 0.0093
27,COc1cc2ncnc(Nc3ccc(Cl)cc3F)c2cc1OC,0.999 ± 0.16

row,Compound,relative cell viability
1,NC(=O)Nc1cc(-c2cccc(F)c2)sc1C(=O)N[C@H]1CCCNC1,0.259 ± 0.021
2,COc1cc(C(=O)NC2CCCNC2)cc(OC)c1OC (stereo not given) [Troxipide],1.13 ± 0.016
3,NC(=O)Nc1sc(-c2ccc(F)cc2)cc1C(N)=O,0.98 ± 0.072
4,C[N+](C)(C)C[C@H](O)CC(=O)[O-] [L-carnitine],1.04 ± 0.016
5,NC(=O)N1CCC(CC(=O)N2CCC([C@H]3c4ncc(Br)cc4CCc4cc(Cl)cc(Br)c43)CC2)CC1 [Lonafarnib],1.06 ± 0.049
6,CNC[C@H](O)[C@@H](O)[C@H](O)[C@H](O)CO [Meglumine],1.008 ± 0.0073
7,COc1cc(-c2cc(-c3ccc(N4CCNCC4)cc3)cnc2C)cc(OC)c1OC,1.16 ± 0.019
8,COc1ccc(-c2ccc3ncc4c(c3c2)n(-c2ccc(N3CCNCC3)c(C(F)(F)F)c2)c(=O)n4C)cn1,0.0662 ± 0.0018
9,Nc1ccc(-c2ccc3ncc4ccc(=O)n(-c5cccc(C(F)(F)F)c5)c4c3c2)cn1 [Torin 2],0.378 ± 0.014
10,COc1cc(-c2cc(-c3cccc(O)c3)cnc2N)cc(OC)c1OC,1.21 ± 0.0055
11,COc1ccc(COc2cc3oc(=O)c4cc(C(C)O)ccc4c3cc2OC)cc1 (stereo not given) [Palomid 529 (P529)],1.14 ± 0.025
12,COCCOC(=O)C1=C(C)NC(C)=C(C(=O)OC/C=C/c2ccccc2)C1c1cccc([N+](=O)[O-])c1 (stereo not given) [Cilnidipine],1.15 ± 0.055
13,NCCCC[C@@H]1NC(=O)[C@@H](Cc2ccccc2)NC(=O)[C@H](CC(=O)O)NC(=O)CNC(=O)[C@H](CCCN=C(N)N)NC1=O [Cyclo (-RGDfK)],1.1 ± 0.024
14,CC(C)[C@H](C(=O)Nc1ccc(C(=O)NO)cc1)c1ccccc1,0.221 ± 0.015
15,CC(=O)Nc1ccc(C(=O)Nc2ccccc2N)cc1 [CI994 (Tacedinaline)],1 ± 0.017
16,CCCCN(Cc1ccc(C(=O)NO)cc1)C(=O)Nc1ccccc1 [Nexturastat A],0.716 ± 0.074
17,O=C(NC[C@H]1CN(c2ccc(N3CCOCC3=O)cc2)C(=O)O1)c1ccc(Cl)s1 [Rivaroxaban],1.04 ± 0.076
18,C[C@]12CCC3=C4CCC(=O)C=C4CC[C@H]3[C@@H]1CC[C@@]2(O)CC#N [Dienogest],1.19 ± 0.024
19,CC(C)Oc1ccc(-c2cnc3c(-c4ccnc5ccccc45)cnn3c2)cc1,1.19 ± 0.027
20,COc1ccc(-c2cnc3c(-c4cccc5ncccc45)cnn3c2)cc1,1.171 ± 0.0012
21,c1cc(-c2cnn3cc(-c4ccc(N5CCNCC5)cc4)cnc23)c2cccnc2c1,0.0982 ± 0.0034
22,COC(=O)c1ccc2c(c1)nc(NC(=O)c1ccccc1)n2CCCc1ccccc1,0.777 ± 0.0059
23,O=C(c1ccc(Nc2nccc(-c3cc4ccccc4s3)n2)cc1)N1CCC(N2CCCC2)CC1 [IKK-16 (IKK Inhibitor VII)],1.03 ± 0.02
24,CN1CC[C@H](c2c(O)cc(O)c3c(=O)cc(-c4ccccc4Cl)oc23)[C@H](O)C1 [Flavopiridol (Alvocidib)],0.228 ± 0.055
25,CN1CC[C@@H](c2c(O)cc(O)c3c(=O)cc(-c4ccccc4Cl)oc23)[C@@H]1CO,0.501 ± 0.008
26,CN1CC[C@H](c2c(O)cc(O)c3c(=O)cc(-c4ccccc4Cl)oc23)[C@H](O)C1 [Flavopiridol HCl],0.293 ± 0.03
